# Unmarked numbers belong to inactive results. Inconclusive results are not listed. Entries that show only a call come without a potency. Active and inactive are the calls of the source. Unless noted, calls come from the whole dose curve; as a rule, active = well fitted curve in the direction sought with a large enough effect; inconclusive = small, poorly fitted or top-dose-only effect, or another doubt; inactive = no such curve, though single readings can be large; an effect the other way counts as inactive or inconclusive.
# Tests used:
# CASKI = assay: Primary qHTS to identify gynecologic anti-cancer compounds using libraries of approved drugs and bioactive compounds (AID 1345084); conditions: Gynecologic cancer cell panel viability, ATPlite luminescence, 48 h; series mostly up to 57.5 µM; note: nearly all actives have a fitted effect of over 55% in size; note: potency is the fitted concentration of half-maximal effect
# Outline: (§1)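 Five-point cytotoxicity, 48 h drug exposure at 37 C, 5% CO2, on cells seeded 16 h beforehand. ATP content read by ATPlite luminescence.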
# Es-2 = assay: as above; conditions: Gynecologic cancer cell panel viability, ATPlite luminescence, 48 h; series mostly up to 57.5 µM
# Outline: as §1
# HeLa = assay: as above; conditions: Gynecologic cancer cell panel viability, ATPlite luminescence, 48 h; series mostly up to 57.5 µM
# Outline: as §1
# Hek293T = assay: as above; conditions: Gynecologic cancer cell panel viability, ATPlite luminescence, 48 h, control line for the selectivity index; series mostly up to 57.5 µM
# Outline: as §1
# JEG-3 = assay: as above; conditions: Gynecologic cancer cell panel viability, ATPlite luminescence, 48 h; series mostly up to 57.5 µM
# Outline: as §1
# OV90 = assay: as above; conditions: Gynecologic cancer cell panel viability, ATPlite luminescence, 48 h; series mostly up to 57.5 µM
# Outline: as §1
# PA-1 = assay: as above; conditions: Gynecologic cancer cell panel viability, ATPlite luminescence, 48 h; series mostly up to 57.5 µM
# Outline: as §1
# SKOV3 = assay: as above; conditions: Gynecologic cancer cell panel viability, ATPlite luminescence, 48 h; series mostly up to 57.5 µM
# Outline: as §1
# Tov-21-G = assay: as above; conditions: Gynecologic cancer cell panel viability, ATPlite luminescence, 48 h; series mostly up to 57.5 µM
# Outline: as §1
# Tov112D = assay: as above; conditions: Gynecologic cancer cell panel viability, ATPlite luminescence, 48 h; series mostly up to 57.5 µM
# Outline: as §1
# CAOV3 = assay: as above; conditions: Gynecologic cancer cell panel viability, ATPlite luminescence, 48 h; series mostly up to 57.5 µM
# Outline: as §1
# [1] = Drug repurposing screens with cells derived from glioblastoma tumor samples (AID 1345199); conditions: GBM patient neurospheres viability, ATP luminescence, 48 h; note: nearly all actives have a fitted effect of over 40% in size; note: potency is the fitted concentration of half-maximal effect
# Outline: (§2)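 Primary testing used CD133+ neurospheres from four GBM patients, seven concentrations, 48 h exposure and ATP-based viability; confirmation added three slower-growing patient lines.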
# astro = assay: as above; conditions: viability, ATP luminescence, 48 h; series mostly up to 45.9 µM
# Outline: as §2
# [2] = target: Nuclear receptor subfamily 1 group I member 2 (Rattus norvegicus) (UniProt Q9R1A7); assay: qHTS assay for small molecule activators of the rat pregnane X receptor (rPXR) signaling pathway (AID 651751; call rule not given here); conditions: rPXR reporter cells, luciferase (One-Glo), 24 h
# [3] = at 45.9 µM (top of the series), tumour line B
# [4] = at 45.9 µM (top of the series), tumour line D
# [5] = at 46.1 µM (top of the series), tumour line C
# Chain of Nuclear receptor subfamily 1 group I member 2 (Rattus norvegicus) (Q9R1A7 whole entry, looked up): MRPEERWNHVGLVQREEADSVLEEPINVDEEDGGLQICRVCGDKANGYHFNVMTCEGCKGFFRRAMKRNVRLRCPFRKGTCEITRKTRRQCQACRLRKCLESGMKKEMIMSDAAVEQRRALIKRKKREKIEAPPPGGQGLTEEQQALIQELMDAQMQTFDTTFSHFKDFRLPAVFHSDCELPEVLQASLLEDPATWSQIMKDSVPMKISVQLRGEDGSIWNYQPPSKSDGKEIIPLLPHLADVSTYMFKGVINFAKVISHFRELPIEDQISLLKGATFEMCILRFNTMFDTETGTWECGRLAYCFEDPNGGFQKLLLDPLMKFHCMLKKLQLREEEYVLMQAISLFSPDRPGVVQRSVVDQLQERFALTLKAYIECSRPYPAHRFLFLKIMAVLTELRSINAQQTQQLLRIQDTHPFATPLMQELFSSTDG
structure (smiles),measurement,setting,value
CCCCCCCCCCCCCCNCCO,Potency,CASKI,inactive
same,Potency,Es-2,inactive
same,Potency,HeLa,inactive
same,Potency,Hek293T,inactive
same,Potency,JEG-3,inactive
same,Potency,OV90,inactive
same,Potency,PA-1,inactive
same,Potency,SKOV3,inactive
same,Potency,Tov-21-G,inactive
same,Potency,Tov112D,inactive
Oc1c(I)cc(I)c2cccnc12,Potency,CAOV3,inactive
same,Potency,CASKI,inactive
same,Potency,HeLa,inactive
same,Potency,Hek293T,inactive
same,Potency,JEG-3,inactive
same,Potency,OV90,inactive
same,Potency,SKOV3,inactive
same,Potency,Tov112D,inactive
CCOc1ccc2nc3cc(N)ccc3c(N)c2c1,Potency,CAOV3,12.6 µM (active)
same,Potency,Es-2,inactive
same,Potency,HeLa,inactive
same,Potency,Tov-21-G,inactive
same,"activity, negative = cell killing",[1]; [3],-17.9%
same,"activity, negative = cell killing",[1]; [4],-30.3%
same,"activity, negative = cell killing","[1]; at 46 µM (top of the series), tumour line A",-14.8%
same,"activity, negative = cell killing",[1]; [5],1.93%
same,Potency,astro,inactive
COc1cc2c(cc1OC)C(=O)C(CC1CCN(Cc3ccccc3)CC1)C2 (configuration not stated),Potency,CASKI,inactive
same,Potency,Es-2,inactive
same,Potency,HeLa,inactive
same,Potency,Hek293T,inactive
same,Potency,JEG-3,inactive
same,Potency,Tov-21-G,inactive
same,Potency,Tov112D,inactive
same,Potency,astro,inactive
CCCCCCCCCCCCCCCC[N+](C)(C)CC,Potency,CASKI,8.91 µM (active)
same,Potency,Es-2,28.2 µM (active)
same,Potency,HeLa,28.2 µM (active)
same,Potency,OV90,22.4 µM (active)
same,Potency,PA-1,10 µM (active)
same,Potency,SKOV3,2.51 µM (active)
same,Potency,Tov-21-G,10 µM (active)
same,Potency,Tov112D,28.2 µM (active)
same,Potency,astro,5.62 µM (active)
CC(C)NC[C@@H](O)COc1cccc2ccccc12,Potency,CAOV3,inactive
same,Potency,Es-2,inactive
same,Potency,HeLa,inactive
same,Potency,Hek293T,inactive
same,Potency,JEG-3,inactive
same,Potency,OV90,inactive
same,Potency,PA-1,inactive
same,Potency,SKOV3,inactive
same,Potency,Tov-21-G,inactive
same,Potency,Tov112D,inactive
same,"activity, negative = cell killing",[1]; [3],-11.2%
same,"activity, negative = cell killing",[1]; [4],-22.3%
same,"activity, negative = cell killing",[1]; [5],-5.6%
same,Potency,[1]; tumour line A,28.2 µM (active)
Oc1c(I)cc(Cl)c2cccnc12,Potency,CAOV3,inactive
same,Potency,CASKI,inactive
same,Potency,HeLa,inactive
same,Potency,JEG-3,inactive
same,"activity, negative = cell killing",[1]; [5],-11.9%
same,Potency,[1]; tumour line A,17.8 µM (active)
same,Potency,[1]; tumour line B,17.8 µM (active)
same,max response,[2],-1.19%
CCCCCCCCCCCCCCCC[N+](C)(C)CCN(Cc1ccc(OC)cc1)c1ncccn1,Potency,CAOV3,17.8 µM (active)
same,Potency,PA-1,15.8 µM (active)
same,Potency,SKOV3,20 µM (active)
same,Potency,Tov112D,20 µM (active)
same,"activity, negative = cell killing","[1]; at 20 µM (top of the series), tumour line C",-23.1%
same,Potency,[1]; tumour line A,8.91 µM (active)
same,Potency,[1]; tumour line B,14.1 µM (active)
Cc1c(C)n(Cc2ccccc2)c2ccc(C(=O)OCCN(C)C)cc12,Potency,CASKI,inactive
same,Potency,Es-2,inactive
same,Potency,HeLa,inactive
same,Potency,Hek293T,inactive
same,Potency,JEG-3,inactive
same,Potency,OV90,inactive
same,Potency,Tov-21-G,inactive
same,Potency,Tov112D,inactive
same,"activity, negative = cell killing",[1]; [5],-16.7%
same,Potency,[1]; tumour line A,11.2 µM (active)
same,Potency,[1]; tumour line D,10 µM (active)
CCCCCCCCCCOCC(O)CN (configuration not stated),Potency,CAOV3,31.6 µM (active)
same,Potency,HeLa,inactive
same,Potency,Hek293T,inactive
same,Potency,JEG-3,inactive
same,Potency,PA-1,inactive
same,Potency,Tov-21-G,inactive
same,Potency,Tov112D,inactive
same,Potency,astro,28.2 µM (active)

# Reference: PubChem BioAssay (NCATS)
